Insulin prom inh: TRM-6 insulin promoter activity inhibition | inhibition, % at 2 µM | TRM-6 cells (human fetal islet line), insulin promoter-eGFP reporter, imaging; reporter expression induced with tamoxifen | hit rate 0.9% among 130,000;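 active means inhibition above the mean plus 3 SD, with well images judged a real hit on visual review, cut at about 60% in these data, passing the limit was not always enough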
Autophagy mod: modulators of autophagy; MEF GFP-LC3 puncta imaging; test concentration mostly 10 µM; calls only at 10 µM (by protocol); hit rate 0.98% among 190,000; AID 463193;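 active means percentage of spot-positive cells more than 3 SD above its plate mean, without a fluorescence outlier flag or 80% toxicity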;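 further: spot-positive cell cutoff set from DMSO-treated cells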
Insulin prom up: MIN6 insulin promoter up-regulation; z-score at 5 µM; AID 1625; hit rate 0.3% among 190,000; MIN6 insulin promoter-GFP reporter, high-content imaging; hits give high values;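 active means z-score above 3 at 5 µM with at least 500 cells counted in the well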
L major viab: inhibitors of Leishmania major promastigote growth. AID 1063. hit rate 9% among 200,000. inhibition, % at 10 µM. Leishmania major promastigotes, resazurin fluorescence viability; in the data active means inhibition above about 50%;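 further: promastigotes grown with compound for 44 hours at 28 °C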
HCT116 PTEN-null: suppresses growth of cells with PTEN deletion; hit rate 1.2% among 140,000; HCT116 PTEN-null viability, CellTiter-Glo, 60 h; hits give low values; viability, % at 10 µM; AID 827;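 active means viability at or below a set limit, 4 SD under the median of all tested compounds, cut at about 3.7% in these data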;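 further: PTEN knockout HCT116 line with beta catenin targeted HCT116 as companion control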
bCat KO growth: beta-catenin-lacking colon tumor cell growth suppression; viability, % at 10 µM; hit rate 1.5% among 140,000; HCT116 beta-catenin knockout viability, CellTiter-Glo, 60 h; hits give low values;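 active means viability at or under a set limit, the compound median less 4 SD, cut at about 6% in these data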;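 further: 0% = Hyamine 1622 control at 20 µM and 100% = untreated cell control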
* hit, by the source's call; i = inactive; ? = inconclusive; · = no result shown; + = active, no number. Sampled rows, rich in hits. Any-hit rate of the full collection: about 9.6%.

SMILES	Insulin prom inh	Autophagy mod	Insulin prom up	L major viab	HCT116 PTEN-null	bCat KO growth
CCOC(=O)Cn1c(=O)n(C2CCCC2)c(=O)c2ccccc21	-39.5	i	0.1	10.0	82.4	79.0
COCCCNCCOc1ccccc1-c1ccccc1	-16.7	i	-0.93	47.3	78.5	82.9
N#Cc1ccc(-c2cccnc2)nc1SCC(=O)Nc1sc2c(c1C#N)CCC2	0.0	i	0.73	-1.1	92.6	87.0
CC(=O)c1c(C)[nH]c(C(=O)OCC(=O)Nc2cc(S(=O)(=O)N3CCCC3)ccc2Cl)c1C	·	i	-0.49	71.5*	69.4	71.7
CCCCCCCC(=O)N/N=C/c1ccc([N+](=O)[O-])o1	·	i	-0.16	91.2*	90.8	88.0
Cc1cccc(-c2nsc(SCC(=O)Nc3nccs3)n2)c1	-121.4	i	-0.38	-0.2	89.8	82.6
O=C(c1ccc2ccccc2c1)N1CCN(c2ccc(C(F)(F)F)cn2)CC1	14.3	i	-0.04	98.1*	89.7	108.4
CCOC(=O)c1c(NC(=S)NC(=O)c2ccc(Cn3cc(Cl)cn3)o2)sc2c1CCC(C)C2 (stereo unspecified)	·	i	0.2	-2.8	1.5*	1.9*
CCOc1ccc(S(=O)(=O)NCc2ccc(OC)cc2)c2cccnc12	0.0	i	0.04	89.9*	98.1	95.5
O=C(Nc1cccc([N+](=O)[O-])c1)c1ccncc1	38.8	i	-0.14	9.2	96.2	96.7
CC1C/C(=N/Nc2nc3ccccc3[nH]2)CC(C)(C)C1 (stereo unspecified)	30.8	i	-1.81	84.9*	12.6	21.1
COc1ccccc1CNC(=O)c1c(N)n(CCCN2CCOCC2)c2nc3ccccc3nc12	-19.4	i	0.7	50.7*	7.5	10.5
COc1ccc2cc(C(=O)O)ccc2c1	8.8	i	0.03	-5.5	95.3	96.5
Cn1c(=O)oc2cc(S(=O)(=O)NC3CCN(Cc4ccccc4)CC3)ccc21	·	·	2.25	50.1*	91.9	96.2
COc1cccc(C(=O)NCC(=O)N2CCC(C)CC2)c1	-6.7	i	-0.19	-7.6	103.7	98.7
CN1CCN(Cc2cccc(Oc3ccccc3)c2)CC1	-31.2	i	0.46	99.6*	98.2	96.5
CCCc1cc(-c2nc(-c3ccc(Br)cc3)cs2)ccn1	-25.9	i	-0.49	60.0*	76.6	68.9
CC1=C(C(N)=O)C(c2cccs2)n2ncnc2N1 (stereo unspecified)	·	·	-0.04	·	·	·
Cc1ccc(-n2c(C)cc(/C([O-])=C(/C(=S)Nc3ccc(F)c(Cl)c3)[n+]3ccccc3)c2C)cc1	·	i	·	90.7*	63.7	57.5
CCc1ccc(NC(=O)N(Cc2cccnc2)Cc2ccco2)cc1	-35.7	i	1.52	90.3*	104.7	96.9
Clc1ccc(SCCN2CCNCC2)cc1	·	i	·	100.1*	·	·
CC(C)CN1CCN(Cc2cccn2-c2ccc(Cl)cn2)CC1CCO (stereo unspecified)	·	i	-0.53	11.1	·	·
CCCCNc1nnc(SCC(=O)c2c[nH]c3ccccc23)s1	-43.2	i	1.16	67.1*	100.4	96.9
CC(=O)c1ccc(OCC(O)CN2CCCC(C)C2)cc1 (stereo unspecified)	·	i	-0.11	42.6	102.1	104.3
Cn1nnnc1SCC1=C(C(=O)O)N2C(=O)C(NC(=O)Cn3nc(C(F)F)cc3C3CC3)C2SC1 (stereo unspecified)	28.6	+	0.76	-1.4	·	·
SMILES	Insulin prom inh	Autophagy mod	Insulin prom up	L major viab	HCT116 PTEN-null	bCat KO growth
NC(=O)C1CCN(CCCNC2CC(=O)N(Cc3ccc(N4CCCC4=O)cc3)C2=O)CC1 (stereo unspecified)	·	·	·	-9.6	·	·
CC/C(C)=N/Nc1cccc([N+](=O)[O-])c1	·	i	-0.34	95.8*	98.3	98.9
Cc1nn(-c2ccccc2)c(Cl)c1CN(C(=O)CCl)c1ccc(Cl)cc1	?	i	-0.2	100.4*	0.8*	0.8*
Cc1cnc(NC(=O)c2sc3ccccc3c2Cl)s1	0.0	i	0.35	-3.2	66.9	72.1
O=c1oc2ccccc2cc1-c1nnc(-c2cccc(Br)c2)o1	·	·	0.06	·	·	·
N[C@@H](Cc1ccccc1)c1nnc2sc(SCc3ccccc3)nn12	-40.7	i	0.17	1.2	89.6	91.5
CC1CCN(S(=O)(=O)c2ccc3c(c2)c(=O)c(C(=O)N2CCCCC2)cn3C)CC1	38.7	i	4.9*	-7.5	100.8	92.9
COCCN(C(=O)C1CCCC1)c1c(N)n(Cc2ccccc2)c(=O)[nH]c1=O	·	i	1.3	2.2	·	·
O=C(COc1cccc(C(F)(F)F)c1)N1CCN(c2ccccc2O)CC1	-5.0	i	-0.08	7.5	·	·
O=C(CNS(=O)(=O)c1ccccc1)N1CCCC1	6.2	i	-0.84	0.8	·	·
COc1cc2c3nnc(-c4ccc(F)cc4)c-3cn(Cc3ccccc3)c2cc1OC	·	+	·	22.0	1.6*	1.1*

Screens: PubChem, several laboratories
